The text below walks through data of PubChem BioAssay (EPA / NIEHS).

Assay [1] in a line: CCTE_Harrill_HTTr_Apoptosis_DMEM_6hr: (Pilot) CCTE's 6-hour Apoptosis Assessment for the High-Throughput Transcriptomics (HTTr) Platform, in MCF-7 cells cultured in DMEM + 10% fetal bovine serum, Harrill Lab (AID 2283981). Put shortly: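 Caspase-3/7 activation read by high content imaging with CellEvent Caspase 3/7 Green in MCF-7 cells (DMEM + 10% FBS), 6 h after dosing; eight-point dilution series. Bidirectional fitting relative to DMSO baseline.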

Assay [2] in a line: CCTE_Harrill_HTTr_Apoptosis_DMEM_12hr: (Pilot) CCTE's 12-hour Apoptosis Assessment for the High-Throughput Transcriptomics (HTTr) Platform, in MCF-7 cells cultured in DMEM + 10% fetal bovine serum, Harrill Lab (AID 2283982). A digest of the protocol: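 MCF-7 cells in DMEM + 10% FBS, exposed 12 h to an eight-point dilution series; caspase-3/7 activation imaged with CellEvent Green. Bidirectional fit versus DMSO.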

A short description of assay [3]: CCTE_Harrill_HTTr_Apoptosis_DMEM_24hr: (Pilot) CCTE's 24-hour Apoptosis Assessment for the High-Throughput Transcriptomics (HTTr) Platform, in MCF-7 cells cultured in DMEM + 10% fetal bovine serum, Harrill Lab (AID 2283983). Put shortly: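 MCF-7 cells in DMEM + 10% FBS, eight-point dilution series, 24 h exposure. Caspase-3/7 activation imaged by high-content imaging with CellEvent Caspase 3/7 Green. Bidirectional curve fitting against DMSO baseline.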

Assay [4] can be described thus: CCTE_Harrill_HTTr_Apoptosis_PRF_DMEM_6hr: (Pilot) CCTE's 6-hour Apoptosis Assessment for the High-Throughput Transcriptomics (HTTr) Platform, in MCF-7 cells cultured phenol red-free DMEM + 10% charcoal-stripped fetal bovine serum, Harrill Lab (AID 2283984). Put shortly:
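MCF-7 cells in phenol red-free DMEM + 10% charcoal-stripped FBS, eight-point dilution series, 6 h exposure. Caspase-3/7 activation imaged by high-content imaging with CellEvent Caspase 3/7 Green; bidirectional fit versus DMSO baseline.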

Assay [5] in a line: CCTE_Harrill_HTTr_Apoptosis_PRF_DMEM_12hr: (Pilot) CCTE's 12-hour Apoptosis Assessment for the High-Throughput Transcriptomics (HTTr) Platform, in MCF-7 cells cultured in phenol red-free DMEM + 10% charcoal-stripped fetal bovine serum, Harrill Lab (AID 2283985). A digest of the protocol:
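MCF-7 cells in phenol red-free DMEM with 10% charcoal-stripped FBS, eight-point dilution series, 12 h exposure. Caspase-3/7 activation imaged by high content imaging with CellEvent Green reagent; bidirectional fit vs DMSO.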

Assay [6] is described as follows: CCTE_Harrill_HTTr_Apoptosis_PRF_DMEM_24hr: (Pilot) CCTE's 24-hour Apoptosis Assessment for the High-Throughput Transcriptomics (HTTr) Platform, in MCF-7 cells cultured in phenol red-free DMEM + 10% charcoal-stripped fetal bovine serum, Harrill Lab (AID 2283986). A digest of the protocol: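 MCF-7 cells in phenol red-free DMEM with 10% charcoal-stripped FBS, exposed 24 h across an eight-point dilution series. Caspase-3/7 activation imaged with CellEvent Green by high content imaging; bidirectional fitting against DMSO.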

Assay [7] addresses Nucleoli Translocation, AR (gene 367) (UniProt P10275). Put plainly: UPITT_HCI_U2OS_AR_TIF2_Nucleoli_Antagonist: University of Pittsburgh U2OS Androgen Receptor-Transcriptional Intermediary Factor 2 (AR-TIF2) Antagonism High Content Imaging Assay for Nucleoli Translocation (AID 2283997; active = hit-call score of the fitted dose curve at least 0.9, where 1 is the maximum). Put shortly:
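Measured quantity was AR-RFP fluorescence localized to nucleoli in engineered U2OS cells also bearing TIF2-GFP, acquired on automated high-content imagers. Primary testing used 20 uM compound; actives were confirmed in triplicate wells.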

The target in assay [8] is Ratio of Nucleoli Translocation and Cytoplasm, AR (gene 367) (UniProt P10275). Description: UPITT_HCI_U2OS_AR_TIF2_Nucleoli_Cytoplasm_Ratio_Antagonist: University of Pittsburgh U2OS Androgen Receptor-Transcriptional Intermediary Factor 2 (AR-TIF2) Antagonism High Content Imaging Assay for Ratio of Nucleoli Translocation and Cytoplasm (AID 2283999; active = hit-call score of the fitted dose curve at least 0.9, where 1 is the maximum;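 note: antagonists lower the DHT-driven ratio of nucleolar to cytoplasmic red signal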). A digest of the protocol:
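U2OS cells expressing RFP-tagged human AR and GFP-tagged TIF2; compounds tested at 20 uM final (0.2% DMSO) in primary screen, 0.195–50 uM (0.5% DMSO) for concentration response. Readout: nucleolar-to-cytoplasmic red fluorescence ratio by high-content imaging, fitted relative to DHT.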

Assay [9] can be described thus: CCTE_Harrill_HTTr_Viability_MCF7: CCTE's 6-hour Cell Viability Assessment for the High-Throughput Transcriptomics (HTTr) Platform, in MCF-7 cells cultured in DMEM + 10% fetal bovine serum, Harrill Lab (AID 2284010). Put shortly: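 Membrane integrity was scored by high-content imaging of propidium iodide dye exclusion after a 6 h exposure across an eight-point dilution series. Data were fitted bidirectionally relative to DMSO as negative control and baseline.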

Assay [10] is described as follows: CCTE_Harrill_HTTr_Apoptosis_MCF7: CCTE's 6-hour Apoptosis Assessment for the High-Throughput Transcriptomics (HTTr) Platform, in MCF-7 cells cultured in DMEM + 10% fetal bovine serum, Harrill Lab (AID 2284011). A digest of the protocol: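 Apoptosis in MCF-7 cells grown in DMEM with 10% fetal bovine serum was scored after a six hour exposure by high content imaging of caspase-3/7 activation (CellEvent Caspase 3/7 Green), with DMSO serving as negative control and baseline.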

Assay [11] in a line: CCTE_Harrill_HTTr_CellCount_MCF7: CCTE's Cell Proliferation Assessment for the High-Throughput Transcriptomics (HTTr) Platform, Harrill Lab (AID 2284012; active = hit-call score of the fitted dose curve at least 0.9, where 1 is the maximum;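 note: cells exposed to compound for six hours; intended direction is loss of nuclei count meaning fewer cells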). A digest of the protocol: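 MCF-7 cells were exposed for 6 h to an eight-point dilution series; Hoechst-labeled nuclei were counted by high content imaging. Curves were fitted bidirectionally against DMSO as negative control and baseline, with signal loss indicating reduced cell count.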

Assay [12] in a line: CCTE_Simmons_MITO_basal_resp_rate: CCTE's HepG2 Seahorse XF Respirometric Screening Assay at Basal Respiratory State, Simmons Lab (AID 2284001). The conditions noted are these: actives raise or lower the signal. A digest of the protocol: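 HepG2 respirometry; 7-pt titration 125 nM–100 uM final; kinetic OCR at 6 min intervals for 72 min; n=3 biological, technical singles; DMSO baseline, gain or loss fit; fenpyroximate (decrease) and 2,4-DNP (increase) controls.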

Assay [13] is described as follows: CCTE_Simmons_MITO_max_resp_rate: CCTE's HepG2 Seahorse XF Respirometric Screening Assay at Maximal Respiratory State [uncoupled], Simmons Lab (AID 2284002). The note with it: actives raise or lower the signal. A digest of the protocol: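 Uncoupled (FCCP) respiration of HepG2 cells served as the endpoint, with measurements at 6-minute intervals across a 72-minute run and compounds dosed at 7 concentrations up to 100 uM final.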

Assay [14] is described as follows: CCTE_Simmons_MITO_inhib_resp_rate: CCTE's HepG2 Seahorse XF Respirometric Screening Assay at Inhibited Respiratory State [full ETC block], Simmons Lab (AID 2284006). The conditions noted are these: actives raise or lower the signal. A digest of the protocol:
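HepG2 cells on Seahorse XF96; oxygen consumption measured after test compound, then FCCP, then rotenone/antimycin A injections over 72 min. Test chemicals at 7 concentrations, 125 nM–100 uM final. OCR fitted bidirectionally versus DMSO.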

The nature of assay [15]: CCTE_Simmons_MITO_viability: CellTiter-Glo Viability Assessment for CCTE's HepG2 Seahorse XF Respirometric Screening Assay [post-hoc], Simmons Lab (AID 2284007; active = hit-call score of the fitted dose curve at least 0.9, where 1 is the maximum;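 for AC50: cells exposed to chemical for 90 min before the ATP read; actives lower ATP signal relative to DMSO baseline meaning reduced viability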). Put shortly: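 HepG2 cells from the Seahorse XF respirometry run were exposed 90 min to a 7-point series, 125 nM–100 uM final, DMSO vehicle; ATP content then read by luciferase luminescence. Three biological replicates, technical singles; loss of signal fitted versus DMSO.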
On the technique in general: Cellular ATP, detected with luciferase, serves as a proxy for viable cell number.

The nature of assay [16]: CCTE_Shafer_MEA_acute_spike_number: CCTE's Neural Acute Assay for Total Number of Spikes, Shafer Lab (AID 2284008).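 For AC50: curve fitted for decrease in spike count so AC50 reflects inhibitors.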 Put shortly:
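Using an adaptive detector set to 8x rms noise, spikes were counted in 40-min windows before and after compound addition (0.03-40 uM) to rat cortical networks at 37 C; the well-level change from baseline was analysed relative to DMSO.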

A short description of assay [17]: CCTE_Shafer_MEA_acute_firing_rate_mean: CCTE's Neural Acute Assay for Mean Firing Rate, Shafer Lab (AID 2284009).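 Note: analyzed for loss of signal so actives lower firing rate relative to DMSO.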 Put shortly:
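Percent change in well-mean firing rate was derived from extracellular spikes detected at 8x rms noise (300-5000 Hz band-pass) before and after a 40-min compound exposure. Cultures were primary rat cortical neurons, tested at 0.03-40 uM.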

The nature of assay [18]: CCTE_Shafer_MEA_acute_burst_number: CCTE's Neural Acute Assay for Single-Electrode Bursts, Shafer Lab (AID 2284013). A digest of the protocol: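 Spontaneous network activity of primary rat cortical neurons was recorded extracellularly on microelectrode arrays at 37 C, with 40-min periods before and during exposure to 0.03-40 uM compound on DIV 13 or 15.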
The nature of assay [19]: CCTE_Shafer_MEA_acute_burst_duration_mean: CCTE's Neural Acute Assay for Mean Burst Duration, Shafer Lab (AID 2284014).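 Note: hits are decreases in mean burst duration relative to DMSO controls.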 A digest of the protocol:
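Read-out is the per-well percent change in mean burst duration (first to last spike within a single-electrode burst) between 40-min recordings before and after compound. Cultures were primary rat cortical neurons on MEAs, dosed at 0.03-40 uM on DIV 13 or 15.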

The test system of a further assay is DIO1 (gene 1733). Put plainly: CCTE_GLTED_hDIO1: CCTE's human Deiodinase 1 (DIO1) Inhibition Assay, Great Lakes Toxicology and Ecology Division (GLTED) Lab (AID 2283987; active = hit-call score of the fitted dose curve at least 0.9, where 1 is the maximum;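 note: isolated human DIO1 enzyme in a cell-free setup rather than cells; enzyme activity read as free iodide liberated from substrate via Sandell-Kolthoff colorimetry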). A digest of the protocol:
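Chemicals are tested on human DIO1 without cells for 3 h. Uninhibited enzyme frees iodide, which speeds cerium(IV) reduction by arsenic and is read by spectrophotometry.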

The AC50 is the concentration giving half of the maximal activity seen.

Several values for one entry are separate records, joined by “and”; a condition that tells them apart may be missing. Equal entries are not always repeated. Results filed as inconclusive are left out. Some compounds were tested as several samples or in several runs, with calls that do not always agree. Activity calls are given as the source filed them. Rule for the calls, unless noted: active = hit-call score of the fitted dose curve at least 0.9, where 1 is the maximum; inactive = score below 0.9.

Ratio of Nucleoli Translocation and Cytoplasm, AR (gene 367), sequence (P10275 whole entry, looked up): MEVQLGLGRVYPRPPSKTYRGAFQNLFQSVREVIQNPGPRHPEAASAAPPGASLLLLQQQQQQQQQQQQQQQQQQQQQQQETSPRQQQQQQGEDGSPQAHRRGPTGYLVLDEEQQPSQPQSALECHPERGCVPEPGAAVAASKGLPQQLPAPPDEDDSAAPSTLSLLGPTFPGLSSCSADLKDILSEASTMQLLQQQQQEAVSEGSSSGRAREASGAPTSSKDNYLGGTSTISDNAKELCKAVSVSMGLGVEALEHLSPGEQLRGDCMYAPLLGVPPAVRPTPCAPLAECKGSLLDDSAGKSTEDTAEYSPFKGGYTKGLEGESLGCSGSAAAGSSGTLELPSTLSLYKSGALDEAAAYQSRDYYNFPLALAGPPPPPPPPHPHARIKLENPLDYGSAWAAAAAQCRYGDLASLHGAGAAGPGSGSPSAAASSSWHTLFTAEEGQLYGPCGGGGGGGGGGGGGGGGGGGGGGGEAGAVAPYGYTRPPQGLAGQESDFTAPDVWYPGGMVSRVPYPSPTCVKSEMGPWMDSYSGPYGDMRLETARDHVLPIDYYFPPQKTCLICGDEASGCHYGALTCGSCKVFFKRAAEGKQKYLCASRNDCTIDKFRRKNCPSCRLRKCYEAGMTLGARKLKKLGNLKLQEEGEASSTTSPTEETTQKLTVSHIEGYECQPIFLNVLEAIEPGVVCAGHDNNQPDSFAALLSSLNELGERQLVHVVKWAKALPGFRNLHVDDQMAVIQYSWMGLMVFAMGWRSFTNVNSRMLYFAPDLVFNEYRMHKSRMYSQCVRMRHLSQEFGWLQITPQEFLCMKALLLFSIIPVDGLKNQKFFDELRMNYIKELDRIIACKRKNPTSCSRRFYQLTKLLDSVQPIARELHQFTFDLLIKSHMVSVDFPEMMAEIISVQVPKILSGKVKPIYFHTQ
Nucleoli Translocation, AR (gene 367), sequence (P10275 whole entry, looked up): as above

In the case of `CN(C)C(=S)SSC(=S)N(C)C`, the outcome in [1], in assay [2], in [4], in assay [5], in [6] and in assay [9] was inactive. In addition, the result in [10] and in [11] was inactive. Also, the AC50 is 80.6 µM (active) in assay [3], 12.6 µM (active) in assay [7] and 9.92 µM (active) in assay [8].
For `CC1COC(Cn2cncn2)(c2ccc(Oc3ccc(Cl)cc3)cc2Cl)O1` (centres undefined), the AC50 in assay [12] was 6.1 µM (active); in [13], 6.64 µM (active); in assay [14], 6.05 µM (active); in assay [16], 3.53 µM (active); in [17], 3.53 µM (active); in [18], 5.26 µM (active). The compound was called inactive in assay [15], in assay [9], in assay [10], in [11] and in [19].
Consider `Cc1ccc(-c2c(Cl)nc(C#N)n2S(=O)(=O)N(C)C)cc1`, for which the AC50 was 43.7 µM (active) in the assay on DIO1 (gene 1733), 0.982 µM (active) in [12] and 34 µM (active) in [13]. Besides, the compound was classed as inactive in assay [7], in assay [8], in assay [14], in assay [15], in assay [16] and in [17]. Besides, the outcome in assay [9], in [10], in [18] and in assay [19] was inactive.
With `N#Cc1nn(-c2c(Cl)cc(C(F)(F)F)cc2Cl)c(N)c1S(=O)C(F)(F)F` (centres undefined), the AC50 in the assay on DIO1 (gene 1733) was 50.6 µM (active); in assay [16] it was 10.3 µM (active) and 9.11 µM (active); in assay [17], 10.3 µM (active) and 9.11 µM (active). The compound was classed as inactive in assay [7], in assay [8], in assay [12], in assay [13], in [14] and in assay [15]. Besides, the result in [9], in assay [10], in assay [11], in assay [18] and in assay [19] was inactive.
With `C=CCC1=C(C)C(OC(=O)C2C(C=C(C)C)C2(C)C)CC1=O` (centres undefined), the AC50 is 34.7 µM (active) and 46.9 µM (active) in assay [12]; 36.2 µM (active) and 53.5 µM (active) in assay [13]; 26 µM (active) and 42.3 µM (active) in assay [14]; 5.17 µM (active) in assay [15]. Also, the result in assay [15], in [16], in assay [17], in assay [9], in assay [10] and in assay [18] was inactive. In addition, the call in assay [19] was inactive.
On to `O=C(Nc1ccccc1)Nc1ccnc(Cl)c1`, for which the outcome in assay [8], in [14], in [15], in assay [9], in [10] and in [11] was inactive. The results for the AC50 in assay [12] and in [13] were 72.3 µM (active) and 50 µM (active), respectively.
On to `CCCC1COC(Cn2cncn2)(c2ccc(Cl)cc2Cl)O1` (centres undefined), for which the result in [1], in [2], in assay [3], in [4], in assay [5] and in assay [6] was inactive. Moreover, the result in assay [8], in [14], in assay [16], in assay [17], in [9] and in assay [10] was inactive. Also, the outcome in assay [18] and in [19] was inactive. The AC50 in assay [12] is 18.4 µM (active); in assay [13], 33.7 µM (active); in assay [15] it was 26.5 µM (active).
Turning to `Cc1cc(Cl)ccc1OCC(=O)O`, the result in assay [8], in assay [9] and in assay [10] was inactive.
`COC(=O)N(OC)c1ccccc1COc1ccn(-c2ccc(Cl)cc2)n1`: the outcome in assay [1], in assay [2], in assay [3], in assay [4], in [5] and in [6] was inactive. Moreover, the outcome in [15], in assay [9], in assay [10] and in assay [19] was inactive. For the same compound, the AC50 in assay [12] is 2.05 µM (active); in assay [13] it was 1.7 µM (active); in [14], 1.69 µM (active); in assay [16] it was 0.0781 µM (active); in assay [17], 0.0783 µM (active); in [18] it was 0.0942 µM (active).
